# Screening data as filed in PubChem.
# This is a sample that favours compounds with a hit; in the whole collection about 4.8% have one here.
# DAX1 inh-1 – inhibits human nuclear receptor DAX1 | inhibition, % at 6.75 µM | 340,000 compounds, 0.99% hits | HEK293 Gal4-DAX1 luciferase reporter, luminescence;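 active = inhibition above the mean over all tested compounds plus 3 SD, cut at about 4.2% in these data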;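 also: 0% = DAX1-transfected cells with DMSO and 100% = empty-vector control cells with DMSO; inhibition shows as a rise in luminescence from relieved DAX1 repression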
# Target sequence (P51843 207-470 limits assumed): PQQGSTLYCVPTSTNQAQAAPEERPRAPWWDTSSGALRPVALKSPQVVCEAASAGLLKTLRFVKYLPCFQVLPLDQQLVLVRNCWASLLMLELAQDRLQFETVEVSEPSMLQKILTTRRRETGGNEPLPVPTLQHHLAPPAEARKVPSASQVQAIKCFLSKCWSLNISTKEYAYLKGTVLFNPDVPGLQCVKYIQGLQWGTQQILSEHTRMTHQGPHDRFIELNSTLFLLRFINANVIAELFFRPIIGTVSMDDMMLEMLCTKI
# hcDAF-12 act – activates DAF-12 receptor from parasite H. contortus | activation, % at 6.8 µM | HEK293 hcDAF-12 lit1-tk-luc reporter, luminescence; 0% DMSO, 100% Δ7-dafachronic acid | 370,000 compounds, 1.4% hits;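 active = activation above the mean of all tested compounds plus 3 SD, cut at about 5.5% in these data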;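 also: 100% = response to 3 µM Δ7-dafachronic acid high control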
# SMARCA2 act – increases SMARCA2 function in MMTV reporter cells; 370,000 compounds, 1% hits; MG213 cells, MMTV-luciferase reporter, dexamethasone, overnight; activation, % at 9.1 µM; in the data active = activation above about 7.8%;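 also: 0% = vehicle wells and 100% = reference activator wells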
# ssDAF12 agonist – S. stercoralis DAF-12 activation, primary screen | HEK293 ssDAF-12/GRIP1 lit1-tk-luc reporter, luminescence; % of 3 µM dafachronic acid response | activation, % at 6.8 µM | 370,000 compounds, 1% hits | AID 652126;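 active = activation above the mean over all tested compounds plus 3 SD, cut at about 0.9% in these data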;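 also: 0% = DMSO-only wells and 100% = 3 µM delta7-dafachronic acid wells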
# hgDAF12 agonist – agonists of H. glycines DAF-12 nuclear receptor; HEK293 GAL4-hgDAF12 UAS-luciferase reporter, agonist luminescence; normalized to butyrate control; activation, % at 6.8 µM; 370,000 compounds, 1.8% hits; AID 687014;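 active = activation above a cutoff set at the mean of all screened compounds plus 3 SD, cut at about 10% in these data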;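 also: 0% = DMSO wells and 100% = sodium butyrate wells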
# DAX1 inh-2 – DAX1 (NR0B1) inhibition, primary screen. inhibition, % at 6.8 µM. 370,000 compounds, 1.1% hits. AID 652010. HEK293T StAR-luciferase reporter, SF-1/DAX-1 repression relief;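 active = inhibition above the mean over all tested compounds plus 3 SD, cut at about 3.6% in these data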;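 also: 0% = DAX-1 cells with DMSO and 100% = cells lacking DAX-1 with DMSO; higher inhibition means more luminescence from relief of DAX-1 repression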
# An asterisk follows results filed as active; / = no result given.
SMILES,DAX1 inh-1,hcDAF-12 act,SMARCA2 act,ssDAF12 agonist,hgDAF12 agonist,DAX1 inh-2
Cc1ccc(S(=O)(=O)NCC(=O)OCC(=O)Nc2ccccc2OC(F)F)cc1,5.9*,-1.1,-2.6,-1.2,-0.8,-0.1
O=C1NC(=Nc2ccc(F)cc2)SC1Cc1ccc(F)cc1 (stereo not given),/,-1.0,1.6,-1.1,0.7,0.1
O=C(COc1ccccc1)Nc1ccc(-c2nnc(-c3ccco3)o2)cc1,0.4,6.3*,3.1,0.0,8.8,0.8
NC(=O)Nc1cccc2ccccc12,0.6,3.3,-2.1,1.7*,-0.8,0.6
CC(=O)c1cc(C(=O)Nc2ccc3ccccc3c2)c(C)o1,2.4,3.3,-3.2,0.4,1.1,0.0
O=C(CNC(=O)N1CC(=O)Nc2ccccc21)NCc1ccc(F)cc1,1.5,-0.5,-1.2,-1.1,4.8,1.9
O=C(NCCc1ccc(F)cc1)c1cc2ccccc2oc1=O,4.3*,3.0,0.0,-1.1,-0.7,-0.1
O=C(C[C@H]1C/C=C\C[C@H](NC(=O)OCC2c3ccccc3-c3ccccc32)C(=O)OC[C@@H]2CCCN2C1=O)N[C@H](CO)Cc1ccccc1,-0.2,/,/,/,/,/
Cc1ccc(COn2c(-c3ccc(Cl)cc3)nc3ccc([N+](=O)[O-])cc32)cc1,4.7*,2.1,8.2*,1.1*,10.4,2.7
Cc1nnc(N/N=C/c2ccc(-c3ccc(Br)cc3)o2)n1N,-0.4,-1.3,1.1,-1.8,-0.2,-2.5
Cc1nn(-c2ccccc2)cc1/C=N/O,5.2*,-0.6,-1.4,-1.1,4.2,0.9
Cc1cccc(C(=O)N=c2sccn2C)c1[N+](=O)[O-],1.2,-0.2,2.8,0.5,11.1*,4.5*
Cc1cc(=O)[nH]c(SCC(=O)c2ccc(O)c(O)c2)n1,0.3,-2.2,4.3,-1.6,-1.4,-0.4
O=c1cc(-c2ccccc2)cc(-c2ccccc2)n1CCCO,0.0,-1.4,-0.4,-1.5,-1.2,-0.2
Cc1cccc(Nc2nnc(SCC(=O)Nc3ccccc3[N+](=O)[O-])s2)c1,4.4*,3.9,-0.8,-0.2,3.4,-0.3
CC/C(=N/NC(=O)c1ccc(Br)o1)c1ccc(Cl)cc1,0.7,2.1,1.3,-1.4,11.6*,0.7
COc1ccc(-c2coc3cc(OC(C)=O)ccc3c2=S)cc1,4.5*,1.9,3.8,0.7,11.1*,2.5
O=C(Cn1cnnn1)OCC(=O)c1ccc(Cl)s1,0.2,0.6,-2.8,-0.5,2.4,0.5
CCOC(=O)C1(Cc2ccccc2)CCCN(C(=O)C=C(C)C)C1 (stereo not given),1.3,3.2,0.8,-0.1,3.5,0.2
CC(C)c1cc(C(=O)Nc2cc(Br)ccc2O)no1,0.3,1.0,-0.8,-0.6,8.9,1.4
c1ccc2c(c1)oc1c(Nc3ccc4c(c3)OCO4)ncnc12,1.6,1.6,-0.2,-0.5,12.5*,1.9
CCn1c(C)nnc1SCC(=O)Nc1nccs1,-1.4,2.6,-4.8,-0.4,-1.1,0.5
O=C(c1ccco1)N1CCN(c2nc3ccsc3c(=O)s2)CC1,5.1*,-1.6,3.1,-1.5,4.4,1.3
O=C(CC1Sc2ccccc2NC1=O)Nc1cccnc1 (stereo not given),1.7,0.5,-1.0,-0.6,-3.9,1.2
N#Cc1c(N2CCCCC2)nc(N)c2c(N)nc3c(c12)CC(CCl)O3 (stereo not given),-1.7,-3.0,-2.7,-2.5,-4.9,-2.5
SMILES,DAX1 inh-1,hcDAF-12 act,SMARCA2 act,ssDAF12 agonist,hgDAF12 agonist,DAX1 inh-2
COc1ccc(CC(=O)Nc2ccc(/C(C)=N\NC(=O)c3ccc(Br)o3)cc2)cc1,1.4,6.2*,3.5,0.0,12.2*,2.9
CC(=O)c1sc2nc(-c3cccs3)cc(C(F)(F)F)c2c1N,0.4,6.3*,-3.0,0.2,1.7,-0.1
Cc1ccc(CNC(=O)c2ccc[nH]2)cc1,5.6*,-1.6,-2.4,-0.8,2.1,0.8
Cc1ccc(-n2nc3ccc(N)cc3n2)cc1Cl,1.6,6.2*,-3.3,0.1,6.1,2.1
COc1ccc(NC(=O)Nc2cccs2)cc1Cl,0.1,1.6,3.0,-0.1,5.8,0.4
CCCCCn1cnc2sc(CC)cc2c1=O,0.0,1.4,0.7,-0.6,12.4*,2.9
COC(=O)CSc1nc2ccccc2o1,1.7,3.8,-1.9,-1.4,-0.3,0.3
O=C(CSc1nnc(NC(=O)Cc2ccccc2)s1)NCC1CCCO1 (stereo not given),1.3,3.5,-2.4,-0.7,-0.3,-0.2
COc1ccc(C(CC(=O)c2ccc3c(c2)OCO3)C(=O)O)cc1OC (stereo not given),2.5,0.3,0.1,4.0*,1.1,-0.7
CCOc1ccccc1NC(=S)N(CCC(C)C)C1CCN(C(C)=O)CC1,4.7*,0.8,-1.9,-1.5,2.4,0.4
Cc1cccc(C(=O)Nc2ccnc(-c3ccncc3)n2)c1,1.6,-2.7,-1.3,-2.3,-0.5,-2.4
O=C(COC(=O)c1ccncc1)c1ccc(Br)cc1,4.6*,1.0,0.6,-0.7,-1.8,0.8
Oc1ccccc1CNc1ccc(Br)cn1,2.2,4.0,6.3,-0.9,11.7*,1.0
CC(C)c1ccc(S(=O)(=O)c2cnc(=S)[nH]c2N)cc1,-0.2,-0.8,-2.2,-1.3,-1.5,-0.2
CC(NC(=O)c1ccc(C#N)cc1)C1CC2CCC1C2 (stereo not given),5.4*,-0.8,2.4,-0.8,-1.3,-0.3
O=C(COC(=O)c1cc2ccccc2cc1O)Nc1cccnc1Cl,0.4,4.2,-3.1,1.0*,1.5,-0.3
N/C(=N\O)c1ccccc1-n1cccc1,-0.6,-0.7,-3.2,-1.8,0.8,-0.2
O=C(NC(=S)N(CCO)Cc1ccccc1)c1ccc(S(=O)(=O)N2CCCC2)cc1,0.5,-0.1,-2.1,2.0*,3.2,-0.3
Cc1cc(C)n(-c2ccc(C(=O)OCn3nnc4ccccc4c3=O)cc2)n1,0.3,-0.2,-2.8,-1.5,0.2,0.4
Cc1ccc(C(=O)Nc2ccc(C)c(S(=O)(=O)N3CCOCC3)c2)c(C)c1,-0.1,-2.1,-1.5,-1.1,-0.2,-0.8
COc1ccc(-c2nc(CCl)cs2)cc1OC,0.1,-0.4,2.1,-1.2,0.4,1.6
CCOc1ccc(CCNC(=O)COC(=O)COc2ccc(Cl)cc2)cc1OCC,1.5,-1.7,-0.8,-1.2,-2.5,3.8*
CCc1nc2ccc(C(=O)NCCN3CCNC3=O)cn2c1N(C)Cc1ccc(OC)cc1,/,-2.2,-3.3,-1.3,2.4,-0.3
COc1cccc2c1cc1c(=O)n(CC(=O)NCc3ccccn3)nc(C)n12,-0.1,/,/,/,/,/
CCCc1cc(=O)oc2cc(OCC(=O)Nc3ccccn3)ccc12,0.8,1.1,4.4,0.0,8.7,4.0*
O=C(CCCn1c(=O)oc2ccccc21)N1CCc2ccccc2C1,0.1,7.9*,-2.8,0.6,5.4,1.0
